Results: the supplement of paper PMC10646978
± gives the standard deviation.

How the values were obtained:
Conditions in all cases: modulator concentration 10 µM
[1] = system: RAW-Dual (murine macrophage reporter line); assay: NF-kB reporter (SEAP) activity fold change vs agonist alone; higher = enhanced NF-kB activity
How it was run: (§1)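 RAW-Dual murine macrophage reporter cells were plated at 50 000 per well in 384-well plates, pin-transferred compound to 10 μM final, and pre-incubated for 1 hour at 37 °C before a PRR agonist was added and the cells incubated overnight. NF-κB activity was read from supernatant SEAP with QUANTI-Blue at 620 nm absorbance, and IRF activity from Lucia luciferase with QUANTI-Luc by luminescence. Each signal was expressed as fold change by dividing by the mean agonist-only control on the same plate. Two replicate plates were averaged, with errors obtained by propagation.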

[2] = system: RAW-Dual (murine macrophage reporter line); assay: IRF reporter (Lucia luciferase) activity fold change vs agonist alone; higher = enhanced IRF activity
How it was run: as §1

[3] = system: RAW-Dual (murine macrophage reporter line); assay: viability score (confluency relative to resting cells, overnight) (fraction); higher = more viable, active = viable (0.7 or more)
How it was run: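 RAW-Dual macrophages in 384-well plates were treated overnight with compound at 10 μM final. IncuCyte imaging recorded confluency, and IncuCyte software built two confluency masks across every imaged well. The viability score expresses confluency relative to resting cells and was judged against a cutoff, which a compound met only if both masks exceeded 70% of resting cells.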

[4] = agonist: CpG ODN 1826 0.5 ug/mL

SMILES	NF-kB reporter [1, 4]	NF-kB reporter ([1]; agonist: LPS 0.1 ug/mL)	NF-kB reporter ([1]; agonist: MPLA […])	IRF reporter ([2]; agonist: 3'3'-cGAMP 10 ug/mL)	IRF reporter ([2]; agonist: LPS 0.1 ug/mL)	IRF reporter ([2]; agonist: MPLA […])	viability score [3]
CCOC(=O)C1=C(C)NC2=C(C(=O)CC(C)(C)C2)C1c1ccccc1Br (configuration not stated)	0.993 ± 0.096	1.07 ± 0.059	0.934 ± 0.056	0.898 ± 0.022	1.32 ± 0.19	0.975 ± 0.2	1.02 (active)
Cc1noc(C)c1CCC(=O)N1CCCC(c2nnc(C(F)(F)F)o2)C1 (configuration not stated)	0.991 ± 0.12	1.06 ± 0.087	0.923 ± 0.042	0.988 ± 0.082	1.12 ± 0.1	1.02 ± 0.077	1.01 (active)
CC[C@H](C)C(=O)O[C@H]1C[C@@H](C)C=C2C=C[C@H](C)[C@H](CC[C@@H]3C[C@@H](O)CC(=O)O3)[C@H]21	2.37 ± 0.12	1.5 ± 0.12	1.77 ± 0.078	0.639 ± 0.058	0.795 ± 0.055	0.776 ± 0.17	0.238 (inactive)
Cc1ccc(S(=O)(=O)NC(=O)NN2CC3CCCC3C2)cc1 (configuration not stated)	1.22 ± 0.17	1.17 ± 0.48	0.973 ± 0.061	0.901 ± 0.082	1.23 ± 0.46	1.14 ± 0.088	0.987 (active)
Cl.c1ccc(CC2=NCCN2)cc1	0.999 ± 0.14	1.08 ± 0.17	0.923 ± 0.051	0.887 ± 0.027	1.17 ± 0.22	1.13 ± 0.1	0.993 (active)
Cc1cc(C#N)cc(C)c1Oc1nc(Nc2ccc(C#N)cc2)nc(N)c1Br	1.15 ± 0.049	1.3 ± 0.1	1.5 ± 0.14	1.39 ± 0.21	1.05 ± 0.24	1.28 ± 0.42	0.97 (active)
Nc1ncnc2c1ncn2[C@@H]1O[C@H](CO)[C@@H](O)[C@@H]1O.O	1.09 ± 0.064	1.02 ± 0.065	0.997 ± 0.058	0.714 ± 0.026	1.04 ± 0.13	1.18 ± 0.14	0.991 (active)
COc1ccc(OC)c(C=NNC(=O)c2cc(C)oc2C)c1	0.912 ± 0.16	0.925 ± 0.098	0.877 ± 0.067	0.936 ± 0.044	1.26 ± 0.22	1.25 ± 0.2	0.566 (inactive)
CC(C)(C)c1cc(C(=O)NN=Cc2ccc([N+](=O)[O-])cc2)[nH]n1	0.924 ± 0.12	0.953 ± 0.083	0.893 ± 0.09	0.858 ± 0.061	1.2 ± 0.11	1.02 ± 0.072	1.01 (active)
CC(C(=O)N1CCN(S(=O)(=O)C2CC2)CC1)n1nc2c(cc1=O)CCC2 (configuration not stated)	0.928 ± 0.086	1.06 ± 0.095	0.934 ± 0.082	0.977 ± 0.091	0.964 ± 0.1	0.904 ± 0.19	1.01 (active)
CC(C)(O)CNC(=O)c1cccc([N+](=O)[O-])c1	0.928 ± 0.074	0.96 ± 0.11	0.954 ± 0.058	0.811 ± 0.12	0.971 ± 0.15	0.979 ± 0.23	0.995 (active)
Nc1ccn([C@@H]2O[C@H](CO)[C@@H](O)C2(F)F)c(=O)n1	1.8 ± 0.25	1.07 ± 0.28	1.21 ± 0.11	1.59 ± 0.088	1.61 ± 0.35	1.33 ± 0.31	0.241 (inactive)
O=c1c(-n2ccnn2)c[nH]n1-c1cc(N2CCOCC2)ncn1	0.74 ± 0.2	0.846 ± 0.046	0.853 ± 0.054	0.878 ± 0.04	1.09 ± 0.26	1.09 ± 0.15	1 (active)
CC(=NNC(=O)CSc1nc2ccccc2n1Cc1ccccc1)c1ccc(Br)cc1	0.996 ± 0.12	0.996 ± 0.1	1.04 ± 0.036	0.942 ± 0.042	0.946 ± 0.16	1.01 ± 0.29	0.996 (active)
CC1(C)CC(=O)C2=C(C1)OC(N)=C(C#N)C2c1ccccc1C(F)(F)F (configuration not stated)	1.01 ± 0.073	1.09 ± 0.074	1.06 ± 0.14	0.999 ± 0.059	1.22 ± 0.086	1.26 ± 0.29	0.994 (active)
Cc1cc(C)c(NC(=O)COc2ccc(C)cc2C(C)(C)C)c(C)c1	0.975 ± 0.13	0.975 ± 0.06	0.962 ± 0.11	0.953 ± 0.029	1.14 ± 0.19	1.01 ± 0.23	1.01 (active)
Oc1ccc(OCc2ccccc2)cc1	1.78 ± 0.25	1.51 ± 0.34	1.34 ± 0.095	0.665 ± 0.033	1.46 ± 0.27	1.42 ± 0.17	0.832 (active)
Nc1c2c(nc3ccccc13)CCCC2O (configuration not stated) [Prestw-448]	0.958 ± 0.059	0.88 ± 0.068	0.958 ± 0.026	1.01 ± 0.042	0.964 ± 0.05	0.906 ± 0.087	0.994 (active)

SMILES	NF-kB reporter [1, 4]	NF-kB reporter ([1]; agonist: LPS 0.1 ug/mL)	NF-kB reporter ([1]; agonist: MPLA […])	IRF reporter ([2]; agonist: 3'3'-cGAMP 10 ug/mL)	IRF reporter ([2]; agonist: LPS 0.1 ug/mL)	IRF reporter ([2]; agonist: MPLA […])	viability score [3]
CC(=O)N1CCN(C(=O)Cn2cnc(-c3ccc(C)cc3)cc2=O)CC1	0.929 ± 0.095	1.01 ± 0.1	1.06 ± 0.14	1.02 ± 0.058	1.17 ± 0.24	1.18 ± 0.45	0.964 (active)
Cc1nc(-c2ccc(OCC(C)C)c(C#N)c2)sc1C(=O)O	0.891 ± 0.14	0.957 ± 0.34	1.02 ± 0.065	0.883 ± 0.048	0.973 ± 0.3	1.06 ± 0.22	1 (active)
CCC(=O)Nc1ccc(S(=O)(=O)NCC2CCN(Cc3ccccc3)CC2)c(C)c1	0.787 ± 0.038	0.961 ± 0.076	1.08 ± 0.058	1.14 ± 0.053	1.37 ± 0.23	1.49 ± 0.43	0.967 (active)
COc1ccccc1C(=O)Nc1ccc(-c2nc3cc(C)ccc3o2)cc1	0.794 ± 0.063	0.996 ± 0.051	1.12 ± 0.11	0.803 ± 0.039	1.55 ± 0.11	1.62 ± 0.14	0.975 (active)
CN(C)CC/C=C1/c2ccccc2Sc2ccc(Cl)cc21	0.942 ± 0.058	1.02 ± 0.085	1.08 ± 0.078	0.925 ± 0.043	1.08 ± 0.19	1.23 ± 0.38	1.02 (active)
CC1(C)OC(=O)C(=Cc2ccc(I)o2)C(=O)O1	0.595 ± 0.069	1.01 ± 0.069	0.887 ± 0.17	0.589 ± 0.049	1.02 ± 0.18	0.877 ± 0.26	1.01 (active)
CC(C)Oc1ccc(Br)cc1C=C(C#N)c1nn(CCO)c(N)c1C#N	1.33 ± 0.11	1.16 ± 0.066	1.11 ± 0.077	0.91 ± 0.027	1.2 ± 0.22	1.03 ± 0.18	1.01 (active)
Cc1[nH]c(=O)c(C#N)cc1-c1ccncc1	1.34 ± 0.19	1.26 ± 0.28	2.34 ± 1.3	0.895 ± 0.027	1.31 ± 0.15	1.34 ± 0.2	0.99 (active)
CC(Nc1ccc(N)cc1)=C1C(=O)c2ccccc2C1=O	0.913 ± 0.083	0.855 ± 0.043	1.01 ± 0.09	0.888 ± 0.059	1.49 ± 0.1	1.68 ± 0.15	1 (active)
Cc1ccc(Nc2cc(N3CCCCC3)c(N)c3c2C(=O)c2ccccc2C3=O)cc1	1.26 ± 0.23	1.09 ± 0.067	0.964 ± 0.12	1 ± 0.057	1.56 ± 0.21	1.12 ± 0.12	0.996 (active)
O=C(c1ccc(-c2nc3ccccc3s2)s1)N1CCOCC1	1.08 ± 0.11	1.02 ± 0.15	1.16 ± 0.17	0.879 ± 0.06	1.19 ± 0.25	1.21 ± 0.44	0.964 (active)
CCN(CC)C(=O)N1CCN(C)CC1 [Prestw-284]	1.02 ± 0.063	1.03 ± 0.064	0.96 ± 0.062	0.974 ± 0.034	1.41 ± 0.24	1.28 ± 0.14	0.99 (active)
C(=C\c1ccccc1)/CN1CCN(C(c2ccccc2)c2ccccc2)CC1	1.14 ± 0.16	0.957 ± 0.37	0.989 ± 0.065	0.828 ± 0.028	1.23 ± 0.44	1.33 ± 0.1	0.979 (active)
CN(C)CCNC(=O)C(=O)NC(c1ccccc1)c1ccccc1	1.03 ± 0.11	1.01 ± 0.089	0.95 ± 0.027	0.998 ± 0.042	1.03 ± 0.091	0.962 ± 0.12	0.996 (active)
CC1CCN(c2ccc(-c3ccc(NC(=O)c4ccc5ncsc5c4)cc3)nn2)CC1	0.914 ± 0.039	0.98 ± 0.078	1.02 ± 0.057	0.967 ± 0.045	1.09 ± 0.12	1.17 ± 0.23	0.986 (active)
COc1ccc(CC(=O)N2CCCc3ccccc32)cc1OC	0.909 ± 0.078	0.778 ± 0.054	1.01 ± 0.09	0.973 ± 0.046	1.41 ± 0.1	1.6 ± 0.17	1.02 (active)
CCN1CCN(c2nc3c(c(=O)[nH]c(=O)n3C)n2CC(O)COc2cc(C)ccc2C(C)C)CC1 (configuration not stated)	1.18 ± 0.067	1.08 ± 0.086	1.2 ± 0.064	1.1 ± 0.061	1.38 ± 0.14	1.48 ± 0.31	0.956 (active)
COc1cc(Br)c(C=C(C#N)c2nn(-c3ccccc3)c(N)c2C#N)cc1OC	1.25 ± 0.1	1.09 ± 0.08	1.07 ± 0.1	0.936 ± 0.025	1.25 ± 0.24	1.18 ± 0.25	1.01 (active)
